In paper PMC4336329 (PLoS ONE, 2015):
The campaign covered roughly 310,000 compounds. About 14,000 (4.5%) showed an effect of 50% or more. The effect is printed as a negative number. The entries come from a sample that favours strong results as a whole.

Biological target: human ether-à-go-go-related gene (hERG) potassium channel (human, UniProt Q12809)
Assay: primary screen, population patch clamp on CHO cells stably expressing hERG; higher = less effect of the substance
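Also: peak tail current of the secondary pulse compared with the same well before compound.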

Sequence of human ether-à-go-go-related gene (hERG) potassium channel (Q12809 whole entry, looked up): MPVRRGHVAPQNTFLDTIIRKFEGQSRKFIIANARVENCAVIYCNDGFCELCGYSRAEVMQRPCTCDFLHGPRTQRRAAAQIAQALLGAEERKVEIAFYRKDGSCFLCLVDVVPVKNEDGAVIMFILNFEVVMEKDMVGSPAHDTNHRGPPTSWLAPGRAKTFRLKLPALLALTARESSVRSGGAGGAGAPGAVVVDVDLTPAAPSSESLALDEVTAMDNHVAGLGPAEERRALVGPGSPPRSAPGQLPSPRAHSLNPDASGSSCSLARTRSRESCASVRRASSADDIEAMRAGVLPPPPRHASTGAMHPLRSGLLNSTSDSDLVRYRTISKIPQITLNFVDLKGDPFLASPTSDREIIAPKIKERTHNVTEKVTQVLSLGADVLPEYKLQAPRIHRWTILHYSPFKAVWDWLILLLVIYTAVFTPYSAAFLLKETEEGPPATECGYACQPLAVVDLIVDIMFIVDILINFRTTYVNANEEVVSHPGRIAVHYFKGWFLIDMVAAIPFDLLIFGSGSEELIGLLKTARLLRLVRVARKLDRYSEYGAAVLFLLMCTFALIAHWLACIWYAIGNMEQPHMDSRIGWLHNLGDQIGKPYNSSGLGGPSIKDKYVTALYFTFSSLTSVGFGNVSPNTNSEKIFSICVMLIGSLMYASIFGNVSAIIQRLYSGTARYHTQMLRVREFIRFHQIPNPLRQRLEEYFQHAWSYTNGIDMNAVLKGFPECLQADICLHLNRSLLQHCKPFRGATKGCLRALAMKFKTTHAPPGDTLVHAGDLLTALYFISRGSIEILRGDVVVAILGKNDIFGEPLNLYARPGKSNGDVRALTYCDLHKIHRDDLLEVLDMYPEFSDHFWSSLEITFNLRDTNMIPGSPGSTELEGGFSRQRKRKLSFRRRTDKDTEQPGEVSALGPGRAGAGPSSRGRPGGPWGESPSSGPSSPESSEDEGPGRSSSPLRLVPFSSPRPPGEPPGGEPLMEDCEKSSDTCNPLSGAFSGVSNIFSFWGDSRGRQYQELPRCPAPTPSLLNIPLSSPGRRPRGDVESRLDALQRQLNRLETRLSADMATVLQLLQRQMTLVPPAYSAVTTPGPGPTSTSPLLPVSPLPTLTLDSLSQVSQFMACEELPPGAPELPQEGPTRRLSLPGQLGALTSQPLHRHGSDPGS

SMILES	hERG current change (%, negative = inhibition) at 10uM
CCCn1c(SC(C)C(=O)N2CCOCC2)nc2ccc(Br)cc2c1=O (stereo not shown)	-56.1%
NC(=O)C1CCN(C(=O)Cc2ccsc2)CC1	-1.15%
CCOc1ccc2nc(COC(=O)c3ccco3)c(C(C)=O)[n+]([O-])c2c1	0.493%
C[C@H](NC(=O)N1CCn2c1nc1ccccc12)C(=O)NCc1ccc(F)cc1	-29.6%
CN(Cc1ccccc1)CC(O)COc1ccc(CNCc2nccn2C)cc1 (stereo not shown)	-72.5%
COc1ccc(OC)c(CNc2nc3ccccc3n2CCN2CCCCC2)c1	-72.4%
COc1ccc(Cl)cc1NC(=O)CN(C)C(=O)c1ccc(N2CCCCC2)c([N+](=O)[O-])c1	-18.8%
CSc1ccccc1NC(=O)CN1CCCCC1	8.96%
COc1ccc(N2CCc3c(C)nc4c(OC)cc(OC)cc4c32)c(OC)c1	-75.3%
CCC(CC)C(=O)N1CC(=O)Nc2ccc(C)cc2C1c1ccccc1 (stereo not shown)	-38.1%
OC(COc1ccc(F)cc1Cl)CN1CCc2ccccc2C1 (stereo not shown)	-41.7%
CCOC(=O)N1CCC(NC(=O)C2CCCN(C(=O)c3cc4sccc4n3C)C2)CC1 (stereo not shown)	-5.34%
Cc1ccc(CNC(=O)Cn2cnc(S(=O)(=O)N3CCCCC3)c2)o1	-2.35%
COc1ccc([C@@H]2C[C@H]3CN(c4ccccc4)C(=O)[C@]34CCCN24)c(OC)c1OC	-78.3%
Cc1cccc(C(=O)NC(=S)NNC(=O)c2cccs2)c1	17.2%
O=C(NCc1ccccc1)C1=C[C@@H](c2coc3ccccc3c2=O)C[C@@H](OCCCCO)O1	-83.1%
Cc1ccc(C)c(C(=O)CSc2n[nH]c(-c3ccncc3)n2)c1	-0.0279%
OC(C#CCCN1CCCCC1)(c1ccccc1)C1CCCCC1 (stereo not shown)	-46.3%
CC(=O)c1cccc(CN2CCC(n3nccc3NC(=O)CCCc3ccccc3)CC2)c1	-37.8%
Cc1ccc(Sc2ccc([N+](=O)[O-])cc2[N+](=O)[O-])nc1	-19.1%
COC(=O)CCC(=O)OC1(C)C(=O)C2=CN(CCCOC(C)C)C(c3ccc(OC)cc3)=CC2=C(Br)C1=O (stereo not shown)	-22.7%
O=C(c1cc2cc(F)ccc2[nH]1)N1CCN(c2ccc(F)cc2)CC1	-4.93%
CCOc1ccc(C2CC(c3ccc(CC)cc3)Nc3nc(N)nn32)cc1 (stereo not shown)	1.96%

SMILES	hERG current change (%, negative = inhibition) at 10uM
CCC(C)n1c(SCC(=O)Nc2ccccc2C(F)(F)F)nc2ccsc2c1=O (stereo not shown)	-14%
Clc1ccc(SCCCCN2CCNCC2)cc1.O=C(O)C(=O)O	-48.7%
Cc1ccc(C2CC(=O)C(C=NCCN3CCN(C(=O)Cc4ccccc4)CC3)=C(O)C2)cc1 (stereo not shown)	-42.8%
COc1ccccc1NC(=O)NCC(=O)Nc1c(C)cccc1C	30.5%
COc1cccc(N2CC(C(=O)Nc3nnc(SCC(=O)N4CCOCC4)s3)CC2=O)c1 (stereo not shown)	18.1%
C=CCN(C(=O)CCC(=O)Nc1cc(C)on1)C(C(=O)NC1CCCC1)c1ccc(C)cc1 (stereo not shown)	0.416%
CC1=NNC(=O)C1CCC(=O)N/N=C(\C)c1ccccc1 (stereo not shown)	28.3%
COc1ccc(C(=O)CCN2CCN(c3ccc(OC)cc3)CC2)cc1	-73.1%
CCOc1cc(/C=C2/C(=N)N3N=C(C)SC3=NC2=O)ccc1OS(=O)(=O)c1ccc(C)cc1	0.16%
COc1ccc(NC(=O)CSc2nc3ccccc3c(=O)n2CCC(=O)N2CCCCC2)cc1	-69.2%
Cc1ccc2nc(N3CC(C)OC(C)C3)nc(-c3ccccc3)c2c1 (stereo not shown)	5.88%
CC(C)Cc1nnc(NC(=O)CCC(=O)N2CCC3(CC2)OCCO3)s1	12.3%
COc1ccccc1NC(=O)c1nnn(Cc2ccccc2)c1NC(C)=O	2.36%
CC(=O)Nc1ccc(N2CCc3c(C)c(C#N)c4nc5ccccc5n4c32)cc1	8.55%
OCC(Cc1ccccc1)Nc1c2ccccc2nc2ccccc12 (stereo not shown)	-71.2%
COc1ccc(C(=O)COC(=O)Cn2cnc3c2c(=O)n(C)c(=O)n3C)c(OC)c1	3.76%
Fc1cccc2sc(Nc3nc4cc5c(cc4s3)OCO5)nc12	20.3%
N#C/C(=C\c1cccc([N+](=O)[O-])c1)C(=O)NCc1cccnc1	-50.8%
CCOc1ccc(S(=O)(=O)NNC(=S)Nc2ccc(Br)cc2)cc1	5.35%
COc1ccc(N2C(=O)C3C4C=CC(CC4)C3C2=O)c([N+](=O)[O-])c1 (stereo not shown)	-5.27%
Br.CCCc1nnc2n1N=C(c1ccc([N+](=O)[O-])cc1)CS2	-38.6%
CC(C)COc1ccc(C/C(N)=N/n2cnnc2)cc1	30.4%
CCc1ccc(N(CC(=O)Nc2ccc(NC(C)=O)cc2)S(=O)(=O)c2ccccc2)cc1	10.5%

SMILES	hERG current change (%, negative = inhibition) at 10uM
CC(=O)OCCn1c(C)[n+](CCOC(C)=O)c2cc(Cl)c(Cl)cc21.[I-]	14.7%
COc1ccc([C@H]2CC(=O)C=C(c3ccc4c5c(cccc35)CC4)C2)cc1	16%
COc1cccc(OC)c1OCCNCC1CSc2ccccc2O1.Cl (stereo not shown)	-53.6%
COc1ccc(CCN=C(N)NS(=O)(=O)c2cc(F)ccc2F)cc1	-17.2%
Cc1c(NC(=O)c2cc3nc(-c4ccc(Cl)cc4)cc(C(F)(F)F)n3n2)c(=O)n(-c2ccccc2)n1C	-55.3%
COc1ccc(C(=O)NCc2ccc(-c3nc4ccccc4s3)cc2)cc1	10.1%
Cc1sc2nc(CN3CCCC3)nc(Cl)c2c1C	-4.03%
Cc1c(N/C(=N/S(=O)(=O)c2ccccc2)c2ccc(Cl)cc2)c(=O)n(-c2ccccc2)n1C	-30.7%
CSc1nnc(SCC#N)s1	8.95%
COc1ccc(NC2SC(=O)N(C)C2=O)cc1 (stereo not shown)	1.36%
COc1ccc(Nc2nc(N)c([N+](=O)[O-])c(N3CCN(C)CC3)n2)cc1	-26.6%
COc1cc(C(=O)NC(=S)Nc2ccc3c(c2)OCO3)cc(OC)c1OC	12.1%
O=C1CC(C(=O)N2CCCc3ccccc32)CN1c1ccc(F)cc1 (stereo not shown)	-22.2%
CC(=O)Nc1c(O)nc(C)[nH]c1=O	6.51%
Clc1nccnc1N/N=C/c1ccc(Br)cc1	-50.3%
COc1cccc(NC(=O)CCC2CCN(C(=O)c3cccc(NC(C)=O)c3)CC2)c1	-28.4%
O=C(c1ccncc1)N(Cc1ccco1)Cc1cc2ccccc2[nH]c1=O	-43.5%
CCOC(=O)c1nc(C)n(-c2cc(Cl)cc(Cl)c2)n1	-17.5%
Cc1cc(C(F)F)n2ncc(C(=O)NC3CCCCCC3)c2n1	-11.5%
CC1CC(C)CN(CCCNC(=O)c2cc3c(s2)-c2ccccc2OC3)C1 (stereo not shown)	-70.2%
CN(C(=O)COC(=O)C12CC3CC(CC(C3)C1)C2)c1c(N)n(Cc2ccccc2)c(=O)[nH]c1=O	7.54%
CCSC(C)CC1C/C(=N/O)c2c(C)noc2C1 (stereo not shown)	-63.4%
Cc1ccc(CSc2ccc3nnc(-c4ccccn4)n3n2)cc1	-71.8%

SMILES	hERG current change (%, negative = inhibition) at 10uM
CCn1cc(CN2CCC(n3nccc3NC(=O)CCc3ccccc3)CC2)cn1	2.28%
O=C(c1ccccc1)N1N=C(C(F)(F)F)CC1(O)c1ccccc1 (stereo not shown)	10.6%
c1ccc(CCn2nnnc2CN2CCC(n3nnc4ccccc43)CC2)cc1	-36.4%
CC(=O)Nc1ccc(C(=O)NNC(=O)c2cccc(C)c2)cc1	-1.91%
O=C(NC(=S)NCCN1CCOCC1)c1ccc(Cl)cc1	-13.2%
CCOCCCn1c(SCC(=O)N2CCOCC2)nc2ccccc2c1=O	-36%
COc1cc2c(cc1OC)-c1c(OC)c(OC)cc3c1C(C2)N(C)CC3 (stereo not shown)	-5.23%
CCOc1ccc(CNc2ccc(S(N)(=O)=O)cc2)cc1	-6.78%
COc1ccccc1NC(=O)CSc1nnc(C)n1CCc1ccccc1	-14.3%
O=C(CN1CCN(C/C=C/c2ccccc2)CC1)NCc1ccc(Cl)cc1	-78%
CC(C1CC2CCC1C2)N1CC(O)=C(c2nc3ccccc3[nH]2)C1=N (stereo not shown)	-17.9%
O=S(=O)(NCC(c1ccco1)N1CCN(c2ccccc2F)CC1)c1ccc(F)cc1 (stereo not shown)	-11.2%
COCOc1ccc(-c2oc3c(C/C=C(\C)CCC=C(C)C)ccc(O)c3c(=O)c2OCOC)c(OCOC)c1	-9.2%
COc1ccc(CNC(=O)[C@H](C)N2C(=O)N3CCc4c([nH]c5ccc(OC)cc45)[C@@]3(C)C2=O)cc1	9.36%
Cc1ccc(SCC(=O)NC(=O)NCCC(C)C)c(C)c1	-1.09%
CCN1CCc2c(C#N)c(NCc3ccccc3)nc(NCCO)c2C1	-51.6%
CCN(Cc1ccc(OC)c(COC)c1)CC1CCCN(CCc2cccc(OC)c2)C1 (stereo not shown)	-26.3%
COc1ccccc1NCc1ccc([N+](=O)[O-])s1	-47.7%
CCOc1cccc(CN2CCCC(CCC(=O)NCc3ccccc3F)C2)c1O (stereo not shown)	-65%
COc1ccc(CCNC(=O)c2nnn(CC(=O)Nc3ccc(C)cc3C)c2N)cc1OC	13.8%
CC1(C)Cc2c(sc(NC(=O)COc3ccc(Cl)cc3)c2C(N)=O)C(C)(C)N1	0.951%
CC(C)n1cc(CN2CCC(C(=O)Nc3cccc(-c4cccc(Cl)c4)c3)CC2)cn1	-85.1%
